Out of some 410,000 compounds screened, about 7,200 (1.8%) were called active. Another 7% or so got no clear call; they are omitted. The call rests on the fitted dose curve; in most records, active means well fitted activation curve with a large enough effect; inconclusive means small, poorly fitted or top-dose-only effect, or another doubt; inactive means no such curve, though single readings can be large or run the other way. What follows is part of a selection rich in actives, with near analogues and random picks from the rest. Entries that show only a call come without a potency.
Potency means the concentration at half of the fitted maximal effect.

The nature of the assay: qHTS of TDP-43 Inhibitors. Further: nearly all actives have a fitted effect of over 50% in size. Conditions: TDP-43 expressing yeast growth rescue, BacTiter-Glo, 24 h; series mostly up to 46.1 µM. The essentials:
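Galactose-induced TDP-43 yeast, OD600=0.02, compound pinned; 24 hr, 30 deg C; BacTiter-Glo luminescence for growth. Inhibitors of TDP-43 toxicity read as activators.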
In general terms: qHTS replaces the single test concentration by a dilution series.
As to `CCOc1cccc2cc(-c3cn4c(n3)sc3cc(C)ccc34)c(=O)oc12`, the Potency entry is “inactive”. With `CCOC(=O)c1ccc[n+](CC(=O)Nc2ccccc2OC(F)F)c1`, the growth rescue (activation) is 1.27% [at 0.397 µM] (inactive). On to `COc1ccc(S(=O)(=O)N2CCN(C(=S)NCC3CCCO3)CC2)cc1OC` (stereo not given), for which the Potency entry was “inactive”. For the compound `CC1CCc2c(nc3ncnn3c2Nc2ccc(OC(F)(F)F)cc2)C1` (stereo not given), the Potency entry is “inactive”.

In the case of `O=C(Nc1cc(C(F)(F)F)ccc1Cl)c1ccc2c(c1)CCN2S(=O)(=O)c1ccccc1`, the Potency entry was “inactive”. Take `COCCN(Cc1ccco1)C(=O)Cn1ncc2c([nH]c3ccccc32)c1=O`: the Potency entry was “inactive”. Same read-out and setting: as for `O=C(COc1ccc2ccc(=O)oc2c1)NCC(O)c1ccccc1` (stereo not given), the entry is “inactive”; as for `Cc1cc(C)nc(-n2ncc3c2CC(c2ccc(C(C)C)cc2)CC3=O)n1` (stereo not given), 28.2 µM (active); as for `CCOc1ccc(S(=O)(=O)N2CCN(C(=S)NCC3CCCO3)CC2)cc1` (stereo not given), “inactive”.

`CNC(=O)c1ccc(-c2nc(CN3CCc4ccccc43)c(C)o2)cc1`: the Potency is 10 µM (active). As to `CCOc1ccccc1NC(=O)Cn1c2ncccc2c(=O)n1-c1ccc(C)c(C)c1`, the Potency entry is “inactive”. Take `CCOc1ccc(Nc2nc3c(S(=O)(=O)c4cccc(Cl)c4)nnn3c3ccsc23)cc1`: the Potency result is “inactive”.

With `Cc1cc(C(=O)CCl)c(C)n1CC1COc2ccccc2O1` (stereo not given), the Potency was 20 µM (active). Turning to `CC1=NNC(=O)C1CCC(=O)N/N=C\c1cccc(Cl)c1` (stereo not given), the Potency result is “inactive”. In the case of `COc1cc(F)ccc1-c1cc(C(=O)NCC2CCCCC2)[nH]n1`, the Potency was 25.1 µM (active). Regarding `COc1ccc(/C(N)=N/OC(=O)CCCc2ccccc2)cc1`, the Potency is 22.4 µM (active).

With `O=C(CSc1ccc2nnc(-c3ccccc3)n2n1)N1CCCc2ccccc21`, the Potency result was “inactive”. As for `Cc1ccccc1-n1c(=O)c2ccccc2n(Cc2ccc(F)cc2)c1=O`, the Potency result was “inactive”.

Consider `Fc1ccc(-n2ncc3c(Nc4ccc(Oc5ccccc5)cc4)ncnc32)cc1`, for which the Potency entry is “inactive”. As for `Cc1cc(Nc2ccc(C)c(C)c2)n2ncnc2n1`, the Potency result was “inactive”. `CCCCn1cc(S(=O)(=O)c2ccc(OCC)cc2)c(=O)c2cc(OC)c(OC)cc21`: the Potency result was “inactive”. As to `COc1ccc(-c2noc(CSc3nc4ccc(C)cc4[nH]3)n2)cc1`, the Potency result is “inactive”.

Consider `CC(=O)c1nc2ccccc2n1Cc1ccccc1`, for which the Potency was 11.2 µM (active). For `COc1ccc2c(c1)CC[C@@H]1[C@@H]2CC[C@]2(C)C(=O)CC[C@@H]12`, the Potency is 12.6 µM (active). Turning to `CCc1ccc(CN(Cc2ccco2)C(=O)COc2ccc(Cl)c(C)c2)cc1`, the Potency result was “inactive”. On to `O=C(Nc1cc(-c2nc3ncccc3o2)ccc1Cl)c1ccco1`, for which the Potency entry is “inactive”. The same measure, in the same setting: as for `CCCCN1C(=O)c2[nH]nc(-c3ccccc3O)c2C1c1cccc(OCc2ccccc2)c1` (stereo not given), the entry is “inactive”; as for `CC(=O)c1cccc(NC(=O)c2nc(-c3ccccc3)n(-c3cccc(C)c3)n2)c1`, 22.4 µM (active). For the compound `C=CCOc1ccc(/C=C2/C(=O)ON=C2C)cc1OCC`, the Potency is 12.6 µM (active). As for `CCCc1cc(=O)n2[nH]c(NCc3ccc(CC)cc3)nc2n1`, the Potency entry was “inactive”. As for `Cc1ccc(CN2CCC(CNC(=O)c3cnn(-c4ccc(C)cc4)c3C3CCN(C(=O)OC(C)(C)C)CC3)CC2)cc1`, the Potency result was “inactive”. In the case of `COc1ccc(OCc2ccc(-c3nc(C#N)c(N4CCN(c5ccccc5)CC4)o3)o2)cc1`, the Potency entry is “inactive”. With `COc1ccc(Nc2cc(Sc3ccc(OC)cc3)ncn2)cc1`, the Potency is 22.4 µM (active). Still for that read-out and setting: next, `CC1CCCN(c2nc3c(S(=O)(=O)c4ccc(C(C)C)cc4)nnn3c3ccsc23)C1` (stereo not given): “inactive”; `O=C(Nc1ccc(O)c(-c2nc3ccccc3o2)c1)c1ccc(-c2cccc(Cl)c2)o1`: “inactive”. On the same count and under the same terms, next, `O=C1CN(C(=O)Nc2ccccc2C(F)(F)F)C(c2ccccc2)c2c(sc3c2CCCC3)N1` (stereo not given): “inactive”. Regarding `COC(C[C@@H]1O[C@@H]1C(=O)[C@H](C)OCc1ccccc1)OC`, the Potency result was “inactive”. Take `CCOc1ccc(/C=N/OCC(=O)NCc2cccs2)cc1`: the Potency was 11.2 µM (active). Still for that read-out and setting: as for `C=CCOc1ccc(/C=N/NC(=O)C(C)Sc2ccccn2)cc1OCC` (stereo not given), the entry is “inactive”; as for `COc1cccc(CNC(=O)C(=O)NCC(c2cccs2)S(=O)(=O)c2ccccc2)c1` (stereo not given), “inactive”. Regarding `COc1ccc(C2=NN(C(=O)CSc3nc(=O)n4ccc(C)cc4n3)C(c3ccc(C)cc3)C2)cc1` (stereo not given), the Potency result was “inactive”.

Take `CC1CC(=O)N(CC(=O)Nc2cccc(Cl)c2)c2ccccc2S1(=O)=O` (stereo not given): the Potency entry is “inactive”. For `COc1cc(OC)c(NC(=O)Cc2ccc(-n3c(C)nc4cccnc43)cc2)cc1Cl`, the Potency result is “inactive”. Consider `COc1ccc(C2c3c(oc4ccccc4c3=O)C(=O)N2Cc2ccc3c(c2)OCO3)cc1` (stereo not given), for which the Potency entry was “inactive”. The same measure, in the same setting: next, `O=C(Nc1cc(C(F)(F)F)ccc1Cl)c1nc2ccccc2nc1N1CCCCC1`: “inactive”; `OCc1cnc(SCc2ccc(F)cc2)n1Cc1ccc(F)cc1`: “inactive”. Turning to `O=C(CSc1ccc(-c2ccc(-n3cccn3)cc2)nn1)Nc1ccc([N+](=O)[O-])cc1`, the Potency result is “inactive”.

For `CCOC(=O)C(=Cc1ccccc1)C(=O)c1ccccc1`, the Potency is 6.31 µM (active).

For `O=C(Nc1ccc(Br)cc1)c1cc2nc(-c3ccccc3)cc(-c3ccccc3)n2n1`, the Potency result is “inactive”. Turning to `COc1ccc(CCNC(=O)C(=O)NCC(c2ccco2)S(=O)(=O)c2cccs2)cc1OC` (stereo not given), the Potency entry was “inactive”.

For the compound `COc1ccc2c(c1)CCC/C2=N\OC(=O)c1ccccc1F`, the Potency is 11.2 µM (active). For the compound `CCc1ccc(S(=O)(=O)c2nnn3c2nc(NCc2ccccc2OC)c2cc(Cl)ccc23)cc1`, the Potency result was “inactive”.

In the case of `CCn1cc2nc(SCc3ccccc3Cl)n(CCc3ccccc3)c(=O)c2n1`, the Potency entry was “inactive”. Same read-out and setting: as for `Cc1cc(Cl)ccc1NC(=O)Cc1ccc(NC(=O)N2CCCCc3ccccc32)cc1`, the entry is “inactive”.

For the compound `COc1ccc2c(Sc3ccc(C)cc3)c(C(=O)NC(C)c3ccccc3)[nH]c2c1` (stereo not given), the Potency result was “inactive”.

`COc1ccccc1-n1c(-c2ccc(C)cc2)cn2c3c(=O)n(C)c(=O)n(C)c3nc12`: the Potency result is “inactive”. As to `Cc1nnc(C)n1-c1ccc(C(=O)Nc2cccc(Br)c2)cc1`, the Potency result was “inactive”. On the same count and under the same terms, as for `CCCC(=O)Nc1ccccc1N1CCN(C(=O)c2ccccc2)CC1`, the entry is “inactive”. Take `O=C(CSc1nc(-c2cccc(F)c2)[nH]c1-c1ccccc1)Nc1ccc2c(c1)OCO2`: the Potency was 20 µM (active). As to `O=C(CSc1nc2c(c(=O)[nH]1)CN(Cc1ccc(F)cc1)CC2)Nc1ccccc1Cl`, the Potency result is “inactive”. The same measure, in the same setting: as for `O=C(/C=C/c1cn(CC(O)CN2CCc3ccccc32)c2ccccc12)c1ccc(Br)cc1` (stereo not given), the entry is “inactive”.

Regarding `CN(C)c1cccc(C(=O)Nc2nc3ccc(S(=O)(=O)NC(C)(C)C)cc3s2)c1`, the growth rescue (activation) is 6.18% [at 9.22 µM] (inactive). For `CCOC(=O)c1cc(C)sc1NC(=O)C1CCC1`, the Potency entry was “inactive”.

Consider `CCC(C)[C@H]1COCCS(=O)(=O)N1Cc1ccc(C)cc1` (stereo not given in full), for which the Potency result is “inactive”. Still for that read-out and setting: as for `Cn1c(C(=O)Nc2cccc(C(F)(F)F)c2)cc2c(=O)n3ccccc3nc21`, the entry is “inactive”.
